Most compounds without a hit are left out; they make up all but 3.4% or so of the library.
Vif imaging: blocks HIV Vif function; AID 602346; 340,000 tested, 0.35% active; inhibition, % at 7.49 µM; HEK293T cells, Vif self-association by quenched fluorescence, imaging, 24 h; in the data active = inhibition above about 50%, passing the limit was not always enough; inconclusive = no clear call, values can overlap the other calls; inactive = below about 31%
HSF-1 act: increases HSF-1 driven luciferase reporter signal; AID 504408; 300,000 tested, 1.7% active; NIH3T3-HGL HSF-1 luciferase reporter, MG132, 8 h; 100% = twice DMSO control signal; activation, % at 9 µM;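 active = mean replicate activation of at least 50% with a set share of replicates each reaching 50%; inconclusive = only one of those two conditions met; inactive = mean below 50% and too few replicates reaching it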
HSF1 inh: HSF1 inhibition; activity change, negative = inhibition, % at 7.5 µM (by protocol); NIH3T3-HGL HSE-luciferase, MG132-induced, luminescence 8 h; hits give low values; 300,000 tested, 0.77% active; AID 2098;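 active = more than half of replicate wells show activity change below -50%, luminescence cut by over half; inconclusive = some wells, but at most half, below -50%; inactive = no replicate well below -50%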;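 note: luciferase reports HSF-1 transcriptional activity via heat shock element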
esBAF inh: inhibitors of esBAF chromatin remodeling in mouse ES cells; 350,000 tested, 2% active; Bmi1-luciferase knock-in reporter, 24 h; 100% = twice the neutral-well signal; reporter increase, % at 12.5 µM; AID 602393; in the data active = activation above about 40%; inconclusive = no clear call, values can overlap the other calls;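 note: a rise in the Bmi1 reporter signal indicates esBAF inhibition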
Hits are given with their value; i = inactive; ? = inconclusive; nt = no result shown.

SMILES | Vif imaging | HSF-1 act | HSF1 inh | esBAF inh
O=C(Nc1ccc2ccccc2c1)c1cnccn1 | i | i | i | i
O=C(Cc1ccccc1F)Nc1nc(-c2cccs2)cs1 | i | 66.2 | i | nt
c1ccc(-n2ncc3c(NCc4cccnc4)ncnc32)cc1 | i | i | i | nt
C[C@@H]1CN([C@@H](C)CO)C(=O)c2cc(NS(=O)(=O)c3ccc(F)cc3)ccc2O[C@@H]1CN(C)S(=O)(=O)c1cccs1 | nt | nt | nt | i
C[C@@H]1CN([C@H](C)CO)C(=O)c2cc(C#Cc3cccnc3)cnc2O[C@H]1CN(C)C(=O)CN(C)C | nt | nt | nt | i
O=C(CSc1cn(Cc2ccccc2)c2ccccc12)NCc1ccc(F)cc1 | i | i | i | i
Cn1cccc1-c1cc(C(=O)N/N=C/c2ccccc2Cl)[nH]n1 | i | i | i | 55
Cc1nnc(N/N=C/c2ccc(-c3ccccc3F)o2)n1N | nt | i | i | nt
CSC(=NC#N)N1CCN(c2ccc(Cl)cc2)CC1 | i | 56 | i | i
Cc1cccnc1NC(=O)Nc1cccc(F)c1 | i | nt | nt | 48
O=[N+]([O-])c1ccc(N2CCOCC2)cc1O | i | i | i | nt
O=c1cc(/C=C/c2ccccc2)oc2ccccc12 | i | i | i | 59.0
CC(=O)c1c(-c2ccc(Cl)cc2Cl)noc1C | i | i | -57.5 | nt
COc1ccc2c(c1)-c1nc(/N=C/c3c(O)ccc4ccccc34)sc1CC2 | i | 63 | i | nt
CC(C)(O)C#Cc1ccc([C@@H]2[C@@H](CO)N3CCCCN(C(=O)c4ccncc4)C[C@H]23)cc1 | nt | nt | nt | i
CC(C)c1ccc(/C=N/n2nnnc2Nc2ccccc2)cc1 | i | 55 | i | nt
Cc1noc(C)c1S(=O)(=O)Nc1ccc2c(c1)CC(=O)N([C@@H](C)CO)C[C@H](C)[C@H](CN(C)C(=O)Nc1ccc(F)cc1)O2 | nt | nt | nt | i
CC(C)Oc1cccc(-c2cc(C(=O)N3CCN(c4ncccn4)CC3)c3ccccc3n2)c1 | i | i | i | 60
CC(=O)CSc1nc2c(c(=O)[nH]c(=O)n2C)n1Cc1cccc(Br)c1 | i | 58.3 | i | i
CCOC(=O)c1sc(=NC(=O)c2ccccc2Br)n(C)c1C | i | i | i | 58.4
Cc1ccc(C(=O)O/N=C(\N)c2ccccc2)c(Cl)c1 | i | i | -81.4 | nt
Cc1c2ccccc2c(C)c2c1ccc1ccccc12 | i | nt | nt | i
COCC(=O)N(C)C[C@H]1Oc2cc(C3=CCCC3)ccc2S(=O)(=O)N([C@@H](C)CO)C[C@H]1C | nt | nt | nt | i
CC1=NNC(=O)/C1=C\c1cn(-c2ccccc2)nc1-c1cccs1 | ? | i | i | nt
Cc1cc(C(=O)NNS(=O)(=O)c2ccc(F)cc2)nn1C(C)(C)C | i | i | -71.1 | i
SMILES | Vif imaging | HSF-1 act | HSF1 inh | esBAF inh
CSc1ccc(-c2nnn(Cc3ccccn3)n2)cc1 | i | 77.3 | i | 51.0
Cc1ccc(O)c(C(=O)c2cnc3c(c2)CN(C)C(=O)N3)c1 | i | 73 | i | nt
CCOC(=O)c1c(C)n(C)c2ccc(O)c(CN3CCN(C)CC3)c12 | i | 56 | i | i
O=C(C[C@H]1CC[C@H]2[C@@H](COC[C@H](O)CN2C(=O)Cc2ccccc2)O1)NC1CCC1 | nt | nt | nt | i
Cc1c(Cl)ccc2c1NC(=O)[C@]21N[C@@H](CCC(N)=O)[C@H]2C(=O)N(c3ccc(F)cc3)C(=O)[C@H]21 | i | i | i | i
Cc1nn(-c2ccccc2)c(N)c1C(c1ccccc1)c1c(C)nn(-c2ccccc2)c1N | i | 79 | i | nt
CCOC(=O)c1cnc(Nc2nc3ccccc3o2)nc1CSc1ncccn1 | nt | i | i | nt
CCOC(=O)C(=O)Nc1ccc(OCc2ccccc2)cc1 | i | i | i | i
CCOC(=O)c1csc(COc2ccccc2Cl)n1 | i | i | i | nt
C=CCn1c(SCc2c(C)noc2C)nc2sc(C)c(C)c2c1=O | i | 118.7 | i | i
O=C(Nc1cccc(F)c1)c1ccc2c(c1)OCCO2 | i | 57 | i | i
Cc1cc(C)cc(OCCCOc2cccc3cccnc23)c1 | i | i | i | i
O=C(NCc1ccc(Cl)cc1Cl)Nc1ccccc1 | i | 71.5 | i | nt
CC1(C)C(=O)N(c2ccccc2)C1c1ccccc1O (centres undefined) | i | i | i | i
CO[C@@H]1CN(C)C(=O)c2cc(NC(=O)C3CC3)ccc2OC[C@@H](C)N(C(=O)C2CCOCC2)C[C@H]1C | nt | nt | nt | i
N#CC1=C(N)Oc2n[nH]c(-c3ccc(F)cc3)c2C1c1ccncc1 (centres undefined) | i | 67 | i | nt

High-throughput results from PubChem.
